Results taken from ChEMBL document CHEMBL1961873, “Compounds: GSK PKIS; Assays: Nanosyn kinase panel” (2012).
Several values for one entry are separate records, joined by “and”; a condition that tells them apart may be missing. Identical values can stand only once.

Assays:
[1] = target: Mast/stem cell growth factor receptor Kit (Homo sapiens) (UniProt P10721); settings: at 1 µM
[2] = system: Mast/stem cell growth factor receptor Kit (Homo sapiens), P10721 [D816V]; settings: at 0.1 µM
[3] = system: Mast/stem cell growth factor receptor Kit (Homo sapiens), P10721 [D816V]; settings: at 1 µM
[4] = system: Mast/stem cell growth factor receptor Kit (Homo sapiens), P10721 [T670I]; settings: at 0.1 µM
Mast/stem cell growth factor receptor Kit (Homo sapiens), P10721 [T670I], sequence (P10721 whole entry T670I): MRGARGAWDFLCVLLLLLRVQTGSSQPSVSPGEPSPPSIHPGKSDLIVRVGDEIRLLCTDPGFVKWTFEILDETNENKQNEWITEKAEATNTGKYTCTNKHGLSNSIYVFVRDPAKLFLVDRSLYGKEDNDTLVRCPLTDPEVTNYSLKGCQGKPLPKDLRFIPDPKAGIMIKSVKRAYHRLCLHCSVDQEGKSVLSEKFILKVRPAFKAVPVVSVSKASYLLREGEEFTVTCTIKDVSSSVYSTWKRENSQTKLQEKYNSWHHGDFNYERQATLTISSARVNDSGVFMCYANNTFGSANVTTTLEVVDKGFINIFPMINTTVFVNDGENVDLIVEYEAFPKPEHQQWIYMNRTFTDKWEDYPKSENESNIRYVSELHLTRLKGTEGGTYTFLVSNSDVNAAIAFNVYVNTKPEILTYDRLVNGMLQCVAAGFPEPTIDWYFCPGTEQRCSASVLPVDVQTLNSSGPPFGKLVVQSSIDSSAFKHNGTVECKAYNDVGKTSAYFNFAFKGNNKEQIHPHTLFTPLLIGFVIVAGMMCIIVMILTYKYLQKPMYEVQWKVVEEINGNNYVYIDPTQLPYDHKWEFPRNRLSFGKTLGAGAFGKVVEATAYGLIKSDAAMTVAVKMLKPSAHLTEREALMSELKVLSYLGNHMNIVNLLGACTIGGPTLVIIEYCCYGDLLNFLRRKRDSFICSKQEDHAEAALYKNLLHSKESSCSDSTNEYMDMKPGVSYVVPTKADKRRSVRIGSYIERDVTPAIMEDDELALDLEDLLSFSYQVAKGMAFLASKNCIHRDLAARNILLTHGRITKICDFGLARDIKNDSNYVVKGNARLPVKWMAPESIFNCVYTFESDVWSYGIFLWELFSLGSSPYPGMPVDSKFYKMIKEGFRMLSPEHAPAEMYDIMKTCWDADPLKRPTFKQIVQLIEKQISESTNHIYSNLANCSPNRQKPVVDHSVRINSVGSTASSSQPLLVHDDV

[5] = system: Mast/stem cell growth factor receptor Kit (Homo sapiens), P10721 [T670I]; settings: at 1 µM
[6] = system: Mast/stem cell growth factor receptor Kit (Homo sapiens), P10721 [V560G]; settings: at 0.1 µM
Mast/stem cell growth factor receptor Kit (Homo sapiens), P10721 [V560G], sequence (P10721 whole entry V560G): as the sequence (P10721 whole entry T670I) above, with V560G, I670T counted along it

[7] = system: Mast/stem cell growth factor receptor Kit (Homo sapiens), P10721 [V560G]; settings: at 1 µM
[8] = target: Tyrosine-protein kinase Lck (Homo sapiens) (UniProt P06239); settings: at 0.1 µM
Tyrosine-protein kinase Lck (Homo sapiens), sequence (P06239 2-509 limits assumed): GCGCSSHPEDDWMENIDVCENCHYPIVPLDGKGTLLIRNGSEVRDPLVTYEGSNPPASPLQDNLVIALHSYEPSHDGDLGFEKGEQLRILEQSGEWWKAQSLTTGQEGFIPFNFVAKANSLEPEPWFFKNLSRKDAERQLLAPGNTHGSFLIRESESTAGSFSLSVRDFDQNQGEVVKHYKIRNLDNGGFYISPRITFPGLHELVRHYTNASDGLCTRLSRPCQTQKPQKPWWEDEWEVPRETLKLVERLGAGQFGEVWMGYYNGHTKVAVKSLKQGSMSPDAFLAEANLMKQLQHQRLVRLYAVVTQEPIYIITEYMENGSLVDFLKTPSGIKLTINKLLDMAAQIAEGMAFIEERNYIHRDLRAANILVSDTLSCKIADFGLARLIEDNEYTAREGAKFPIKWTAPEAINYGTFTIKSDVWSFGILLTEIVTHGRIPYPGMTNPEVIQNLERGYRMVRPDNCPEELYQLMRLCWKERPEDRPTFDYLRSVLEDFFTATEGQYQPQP

[9] = target: Tyrosine-protein kinase Lck (Homo sapiens) (UniProt P06239); settings: at 1 µM
[10] = target: Leukocyte tyrosine kinase receptor (Homo sapiens) (UniProt P29376); settings: at 0.1 µM
Leukocyte tyrosine kinase receptor (Homo sapiens), sequence (P29376 whole entry): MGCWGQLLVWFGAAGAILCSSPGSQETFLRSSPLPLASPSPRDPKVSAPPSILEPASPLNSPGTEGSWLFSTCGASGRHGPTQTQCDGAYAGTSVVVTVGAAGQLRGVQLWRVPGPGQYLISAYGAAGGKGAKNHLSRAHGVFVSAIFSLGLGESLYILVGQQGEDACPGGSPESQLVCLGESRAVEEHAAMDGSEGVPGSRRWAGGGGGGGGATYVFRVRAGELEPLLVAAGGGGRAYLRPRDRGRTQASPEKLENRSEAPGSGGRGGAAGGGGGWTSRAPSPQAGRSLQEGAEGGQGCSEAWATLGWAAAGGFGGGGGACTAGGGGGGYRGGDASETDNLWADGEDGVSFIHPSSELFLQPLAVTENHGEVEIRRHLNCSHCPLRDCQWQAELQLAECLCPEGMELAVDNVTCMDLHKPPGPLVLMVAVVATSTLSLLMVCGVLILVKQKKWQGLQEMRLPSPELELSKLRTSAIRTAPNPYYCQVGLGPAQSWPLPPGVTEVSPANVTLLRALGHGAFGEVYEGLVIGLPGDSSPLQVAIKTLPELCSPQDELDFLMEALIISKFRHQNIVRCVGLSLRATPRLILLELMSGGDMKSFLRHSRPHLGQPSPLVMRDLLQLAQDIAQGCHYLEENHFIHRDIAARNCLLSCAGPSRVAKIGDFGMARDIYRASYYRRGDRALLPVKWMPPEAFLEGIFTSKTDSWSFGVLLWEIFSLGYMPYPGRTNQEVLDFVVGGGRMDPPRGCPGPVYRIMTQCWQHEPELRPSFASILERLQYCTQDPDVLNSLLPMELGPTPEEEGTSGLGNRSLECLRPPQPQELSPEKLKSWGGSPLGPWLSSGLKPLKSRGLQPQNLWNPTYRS

[11] = target: Leukocyte tyrosine kinase receptor (Homo sapiens) (UniProt P29376); settings: at 1 µM
[12] = target: Tyrosine-protein kinase Lyn (Homo sapiens) (UniProt P07948); settings: at 0.1 µM
Tyrosine-protein kinase Lyn (Homo sapiens), sequence (P07948 2-512 limits assumed): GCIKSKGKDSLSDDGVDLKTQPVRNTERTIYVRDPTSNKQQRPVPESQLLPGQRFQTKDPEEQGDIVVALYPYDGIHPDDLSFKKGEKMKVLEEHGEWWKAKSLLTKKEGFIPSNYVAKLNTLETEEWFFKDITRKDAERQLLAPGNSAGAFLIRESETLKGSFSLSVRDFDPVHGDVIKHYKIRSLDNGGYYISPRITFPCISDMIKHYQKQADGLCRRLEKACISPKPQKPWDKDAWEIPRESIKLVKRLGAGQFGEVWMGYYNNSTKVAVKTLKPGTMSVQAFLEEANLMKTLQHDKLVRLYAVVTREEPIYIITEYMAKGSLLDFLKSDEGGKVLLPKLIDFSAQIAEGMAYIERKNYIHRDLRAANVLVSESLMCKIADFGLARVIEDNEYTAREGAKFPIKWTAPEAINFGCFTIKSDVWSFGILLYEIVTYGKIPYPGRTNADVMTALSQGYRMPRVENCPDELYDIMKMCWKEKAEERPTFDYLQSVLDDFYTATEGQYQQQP

[13] = target: Tyrosine-protein kinase Lyn (Homo sapiens) (UniProt P07948); settings: at 1 µM
[14] = target: Tyrosine-protein kinase Lyn (Homo sapiens) (UniProt P07948); settings: at 0.1 µM; remark: listed apart in the source
[15] = target: Tyrosine-protein kinase Lyn (Homo sapiens) (UniProt P07948); settings: at 1 µM; remark: listed apart in the source
[16] = target: T1, Tyrosine-protein kinase Mer (Homo sapiens) (UniProt Q12866); settings: at 0.1 µM
T1 sequence (whole entry): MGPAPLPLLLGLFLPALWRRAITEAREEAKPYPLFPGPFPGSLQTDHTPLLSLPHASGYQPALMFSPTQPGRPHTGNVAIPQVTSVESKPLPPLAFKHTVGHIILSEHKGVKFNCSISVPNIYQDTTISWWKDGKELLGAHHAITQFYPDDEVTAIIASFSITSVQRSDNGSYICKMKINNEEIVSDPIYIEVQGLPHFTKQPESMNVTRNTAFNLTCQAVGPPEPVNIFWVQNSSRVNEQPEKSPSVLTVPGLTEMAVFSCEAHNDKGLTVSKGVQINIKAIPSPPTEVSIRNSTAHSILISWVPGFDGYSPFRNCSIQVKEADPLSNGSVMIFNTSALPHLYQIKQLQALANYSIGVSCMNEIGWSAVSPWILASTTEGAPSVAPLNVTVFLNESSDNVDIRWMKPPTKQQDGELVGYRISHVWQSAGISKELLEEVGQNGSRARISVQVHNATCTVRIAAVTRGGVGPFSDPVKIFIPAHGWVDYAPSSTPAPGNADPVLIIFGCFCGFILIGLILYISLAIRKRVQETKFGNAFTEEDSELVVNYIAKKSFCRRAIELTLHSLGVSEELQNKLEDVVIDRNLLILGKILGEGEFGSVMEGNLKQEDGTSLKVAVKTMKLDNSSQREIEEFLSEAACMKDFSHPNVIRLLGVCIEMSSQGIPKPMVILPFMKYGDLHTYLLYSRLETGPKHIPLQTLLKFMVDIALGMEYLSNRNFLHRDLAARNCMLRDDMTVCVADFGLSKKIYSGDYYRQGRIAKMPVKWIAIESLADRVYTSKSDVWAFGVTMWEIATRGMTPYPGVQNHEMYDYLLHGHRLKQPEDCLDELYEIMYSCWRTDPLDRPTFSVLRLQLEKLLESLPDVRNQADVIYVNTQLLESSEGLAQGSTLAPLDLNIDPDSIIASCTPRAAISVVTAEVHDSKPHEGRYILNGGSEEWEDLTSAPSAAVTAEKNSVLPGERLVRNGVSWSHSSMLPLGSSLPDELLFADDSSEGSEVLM

[17] = target: T1, Tyrosine-protein kinase Mer (Homo sapiens); settings: at 1 µM
[18] = target: Hepatocyte growth factor receptor (Homo sapiens) (UniProt P08581); settings: at 0.1 µM
Hepatocyte growth factor receptor (Homo sapiens), sequence (P08581 whole entry): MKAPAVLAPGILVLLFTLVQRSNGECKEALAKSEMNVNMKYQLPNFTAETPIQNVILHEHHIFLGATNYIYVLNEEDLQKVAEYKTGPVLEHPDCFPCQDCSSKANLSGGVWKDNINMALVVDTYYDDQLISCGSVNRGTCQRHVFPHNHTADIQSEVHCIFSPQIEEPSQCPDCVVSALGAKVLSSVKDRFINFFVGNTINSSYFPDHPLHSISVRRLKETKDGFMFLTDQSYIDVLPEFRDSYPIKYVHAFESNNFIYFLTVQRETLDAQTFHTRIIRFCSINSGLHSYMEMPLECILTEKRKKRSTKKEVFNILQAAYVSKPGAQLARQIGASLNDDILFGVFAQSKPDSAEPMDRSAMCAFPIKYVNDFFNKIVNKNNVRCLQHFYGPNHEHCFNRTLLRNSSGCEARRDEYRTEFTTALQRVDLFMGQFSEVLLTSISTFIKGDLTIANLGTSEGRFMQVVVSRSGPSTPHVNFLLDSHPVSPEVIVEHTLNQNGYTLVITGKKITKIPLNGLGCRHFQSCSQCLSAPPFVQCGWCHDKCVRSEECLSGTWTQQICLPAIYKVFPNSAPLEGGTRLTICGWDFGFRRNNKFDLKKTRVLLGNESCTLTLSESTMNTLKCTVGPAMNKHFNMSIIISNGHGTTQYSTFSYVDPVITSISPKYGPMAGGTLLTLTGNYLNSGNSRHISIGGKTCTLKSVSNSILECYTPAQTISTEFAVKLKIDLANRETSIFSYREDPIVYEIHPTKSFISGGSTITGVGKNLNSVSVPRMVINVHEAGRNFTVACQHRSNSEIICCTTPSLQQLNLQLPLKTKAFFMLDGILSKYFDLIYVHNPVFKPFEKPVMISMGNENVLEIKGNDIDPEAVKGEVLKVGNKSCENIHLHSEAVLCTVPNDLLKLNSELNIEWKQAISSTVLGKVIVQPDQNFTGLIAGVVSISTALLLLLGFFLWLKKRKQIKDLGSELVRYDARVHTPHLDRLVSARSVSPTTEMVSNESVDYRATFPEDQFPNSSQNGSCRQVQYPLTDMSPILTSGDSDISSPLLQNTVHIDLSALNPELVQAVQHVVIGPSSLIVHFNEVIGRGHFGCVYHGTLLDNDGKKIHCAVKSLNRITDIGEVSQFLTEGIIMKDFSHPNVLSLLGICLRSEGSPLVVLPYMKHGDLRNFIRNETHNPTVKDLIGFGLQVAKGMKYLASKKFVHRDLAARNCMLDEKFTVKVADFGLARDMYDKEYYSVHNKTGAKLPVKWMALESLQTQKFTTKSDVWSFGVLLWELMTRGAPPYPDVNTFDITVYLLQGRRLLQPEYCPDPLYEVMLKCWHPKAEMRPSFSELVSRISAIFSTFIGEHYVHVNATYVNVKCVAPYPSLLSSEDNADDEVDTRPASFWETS

[19] = target: Hepatocyte growth factor receptor (Homo sapiens) (UniProt P08581); settings: at 1 µM
[20] = target: T2, Muscle, skeletal receptor tyrosine-protein kinase (Homo sapiens) (UniProt O15146); settings: at 0.1 µM;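 note: values are mean inhibition of MuSK from the GSK PKIS kinase screening panel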
T2 sequence (whole entry): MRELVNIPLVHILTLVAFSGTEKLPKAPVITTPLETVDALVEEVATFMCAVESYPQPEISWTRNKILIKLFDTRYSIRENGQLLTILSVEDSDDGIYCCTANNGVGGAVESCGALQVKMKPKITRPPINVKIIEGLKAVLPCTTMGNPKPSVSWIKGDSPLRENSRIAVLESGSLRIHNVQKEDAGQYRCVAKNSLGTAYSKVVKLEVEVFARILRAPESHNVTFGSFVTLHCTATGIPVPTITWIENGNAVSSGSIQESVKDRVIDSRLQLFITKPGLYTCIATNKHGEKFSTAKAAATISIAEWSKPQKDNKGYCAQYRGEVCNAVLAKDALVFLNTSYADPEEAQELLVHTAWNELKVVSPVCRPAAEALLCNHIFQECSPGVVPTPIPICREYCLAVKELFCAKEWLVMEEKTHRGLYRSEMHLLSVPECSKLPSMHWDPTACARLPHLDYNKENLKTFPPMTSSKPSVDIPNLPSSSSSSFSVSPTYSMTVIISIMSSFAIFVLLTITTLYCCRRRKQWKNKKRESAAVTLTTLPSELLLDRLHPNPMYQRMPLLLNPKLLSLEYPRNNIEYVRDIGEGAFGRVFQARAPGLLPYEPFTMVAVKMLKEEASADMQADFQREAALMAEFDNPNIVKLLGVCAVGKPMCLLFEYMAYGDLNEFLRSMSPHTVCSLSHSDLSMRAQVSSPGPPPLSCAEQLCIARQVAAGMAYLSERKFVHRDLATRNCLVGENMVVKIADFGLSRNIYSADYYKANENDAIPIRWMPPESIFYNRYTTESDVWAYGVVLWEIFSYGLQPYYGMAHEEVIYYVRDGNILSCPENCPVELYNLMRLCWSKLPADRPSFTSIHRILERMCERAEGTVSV

Mast/stem cell growth factor receptor Kit (Homo sapiens), sequence (P10721 whole entry): as the sequence (P10721 whole entry T670I) above, with I670T counted along it
Mast/stem cell growth factor receptor Kit (Homo sapiens), P10721 [D816V], sequence (P10721 whole entry D816V): as the sequence (P10721 whole entry T670I) above, with I670T, D816V counted along it

SMILES	inhibition [1]	inhibition [2]	inhibition [3]	inhibition [4]	inhibition [5]	inhibition [6]	inhibition [7]	inhibition [8]	inhibition [9]	inhibition [10]	inhibition [11]	inhibition [12]	inhibition [13]	inhibition [14]	inhibition [15]	inhibition [16]	inhibition [17]	inhibition [18]	inhibition [19]	inhibition [20]
Fc1ccc(Nc2nccc(-c3c(-c4ccc(C(F)(F)F)cc4)nn4ncccc34)n2)cc1F	4.68%	2.15%	2.45%	0.78%	2.14%	-1.76%	1.06%	3.17%	0.53%	2.82%	3.06%	2.77%	2.13%	1.22%	0.38%	3.18%	2.81%	4.74%	4.74%	2.34%
CS(=O)(=O)CCNCc1ccoc1-c1ccc2ncnc(Nc3ccc(OCc4ccccc4)cc3)c2c1	6.88%	5.01%	1.5%	2.27%	2.3%	0.74%	3.57%	1.79%	8.23%	1.59%	1.37%	2.38%	4.27%	1.69%	4.32%	3.82%	25.2%	3.02%	4.88%	1.36%
CN1CCN(Cc2ccc(-c3cc4ncnc(Nc5ccc(OCc6cccc(F)c6)c(Cl)c5)c4s3)o2)CC1	11.5% and 12.7%	3.79% and 5.98%	5.98% and 4.53%	2.89% and 2.77%	2.77% and 5.27%	-1.59% and -3.38%	2.22% and 1.14%	4.76% and 7.19%	22.2% and 27.2%	3.61% and 4.17%	6.82% and 9.25%	3.27% and 7.55%	9.39% and 15.3%	2.07% and 5.46%	6.51% and 12%	8.38% and 10.3%	48.5% and 49.4%	11.1% and 5.95%	24.3% and 34.3%	0.99% and 4.74%
CN(c1ccc(NC(=O)NCCN2CCOCC2)cc1)c1ccnc(Nc2ccc(CS(C)(=O)=O)cc2)n1	94.2%	2.49%	4.98%	21.6%	73.6%	57.2%	84.5%	1.63%	11%	2.84%	5.29%	4.34%	14.9%	2.19%	13.6%	1.6%	6.28%	3.89%	41.4%	3.78%
O=C(O[C@H]1CN[C@H](C#Cc2cc3ncnc(Nc4ccc5c(cnn5Cc5ccccc5)c4)c3s2)C1)N1CCOCC1	0.9%	-4.43%	-0.62%	-1.83%	-1.48%	-1.18%	-0.48%	0.34%	6.67%	0.04%	-0.87%	1.1%	1.11%	1.54%	0.75%	1.33%	9.62%	5.14%	1.77%	0.92%
COc1cccc(-n2ncc3c(N/N=C/c4ccc(C(=O)NCCN(C)C)cc4)ncnc32)c1	65.8%	7.1%	15%	6.62%	52.3%	2.06%	5.99%	72.9%	94.4%	2.24%	4.37%	56.9%	88.1%	51%	86.3%	16.8%	59.3%	12.9%	55.7%	40.4%
Fc1cccc(COc2ccc(Nc3ncncc3C#Cc3ccccc3)cc2Cl)c1	7.97%	9.06%	7.92%	3.83%	6.38%	-1.39%	-0.04%	1.72%	2%	4.37%	4.63%	6.26%	7.71%	2.8%	7.49%	0.06%	2.67%	8.24%	5.53%	3.76%
COc1cc(N2CCN(C(C)C)CC2)ccc1Nc1nc(Nc2cccc3ncccc23)c2cc[nH]c2n1	2.29%	-1.39%	-2.2%	0.28%	0.54%	0.73%	6.87%	0.42%	3.07%	34.7%	80.2%	0.41%	2.82%	0.31%	2.18%	0.54%	2.09%	-2.89%	-1.9%	5.11%
COc1ccc(Nc2ncc(-c3ccccc3)o2)cc1OC	95.9%	-0.42%	1.76%	46.1%	90.3%	45.7%	84.8%	2.31%	21.2%	1.44%	2.24%	7.52%	37.3%	5.1%	32.9%	-0.52%	5.18%	2.78%	1.69%	2.37%
CCCNc1cccc(-n2ncc3c(N/N=C/c4ccncc4)ncnc32)c1	23.7%	-0.57%	9.89%	1.36%	5.45%	7.17%	13.4%	23.1%	68.3%	1.2%	4.23%	18%	69.6%	15.4%	64.8%	6.21%	25.6%	12.6%	49%	8.51%
CC1=C(C(=O)Nc2ccc3[nH]nc(C)c3c2)C(c2ccc(C(F)(F)F)cc2)CC(=O)N1 (stereo not given)	2.22%	5.34%	1.99%	-0.21%	1.75%	0.71%	-0.03%	5.93%	18.8%	1.5%	3.55%	4.49%	6.25%	1.98%	3.89%	2.17%	5.55%	1.4%	17.3%	5.25%
c1ccc(-c2n[nH]cc2-c2ccnc(-c3ccc(OCCn4ccnc4)cc3)c2)nc1	11.4%	3.19%	19.5%	1.86%	3.3%	1.49%	4.59%	0.89%	12.7%	0.8%	2.53%	2.2%	16.3%	0.89%	12.3%	0.8%	2.68%	4.9%	0.98%	0.34%
COc1ccc2ncn(-c3cc(O[C@H](C)c4ccccc4C(F)(F)F)c(C(N)=O)s3)c2c1	14.7%	-1.17%	2.71%	1.09%	3.92%	0.71%	2.83%	0.65%	2.2%	0.48%	1.97%	0.92%	1.75%	-0.04%	1.72%	-0.24%	2.59%	-3.32%	0.66%	3.55%
